From PubChem BioAssay (EPA / NIEHS) come the findings set out here.

Assay [1] is described as follows: APR_HepG2_CellCycleArrest_1hr: Apredica 1-hour HepG2 Assay for Cell Cycle Arrest (AID 2282666). To be noted: high-content imaging, actives raise or lower the signal. A digest of the protocol: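 HepG2 cells exposed for 1 h to 0.39–200 uM compound (0.5% DMSO). Fixed, Hoechst-stained nuclei imaged by ArrayScan; DNA content quantified by Cell Cycle analysis; bidirectional fit against DMSO.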

Assay [2] can be described thus: ACEA_ER_80hr: ACEA Biosciences xCELLigence Real-Time Cell Analysis on Estrogen Receptor Agonism for Proliferation (AID 2282667; active = hit-call score of the fitted dose curve at least 0.9, where 1 is the maximum). To be noted: T47D proliferation, impedance (xCELLigence), 80 h. A digest of the protocol:
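Cell-growth kinetics were measured by impedance in T47D cells treated continuously with compound (top 100 uM final, 1:4 steps, 8 points). Activity at 80 h was scored as signal gain over the DMSO baseline.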

The nature of assay [3]: APR_HepG2_MicrotubuleCSK_1hr: Apredica 1-hour HepG2 Assay for Microtubule CSK Stabilty (AID 2282669). To be noted: HepG2 microtubule cytoskeleton imaging, actives raise or lower the signal. An outline of the steps:
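HepG2 cells exposed 1 h to 0.39–200 uM compound (0.5% DMSO, duplicates), then formaldehyde-fixed, permeabilized and immunostained for alpha-tubulin with Hoechst nuclei. Imaged by ArrayScan high-content analysis; bidirectional fit versus DMSO.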

The nature of assay [4]: APR_HepG2_p53Act_1hr: Apredica 1-hour HepG2 Assay for p53 Activation (AID 2282671). To be noted: high-content imaging, actives raise or lower the signal. A digest of the protocol:
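HepG2 cells treated 1 h with compound at 0.39–200 uM (10 concentrations, duplicate) in 0.5% DMSO. Formaldehyde-fixed, permeabilised cells immunostained for p53 with Hoechst 33342; high-content imaging, bidirectional fit versus DMSO.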

Assay [5] can be described thus: APR_HepG2_MitoticArrest_1hr: Apredica 1-hour HepG2 Assay for Mitotic Arrest (AID 2282672). As to conditions: high-content imaging, actives raise or lower the signal. A digest of the protocol: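 HepG2 cells exposed 1 hr to compounds at 0.39–200 uM (0.5% v/v DMSO final), then fixed in 3.7% formaldehyde and immunostained for phospho-histone H3 with Hoechst 33342. Mitotic arrest scored by automated fluorescence imaging, fitted bidirectionally versus DMSO.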

The nature of assay [6]: APR_HepG2_P-H2AX_1hr: Apredica 1-hour HepG2 Assay for H2AX Phosphorylation (AID 2282673). As to conditions: high-content imaging, actives raise or lower the signal. An outline of the steps:
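HepG2 dosed 1 hr at 0.39-200 uM (0.5% DMSO final), duplicate. Fixed in 3.7% formaldehyde, Triton permeabilized, immunostained for phospho-histone H2A.x (1:200) with Hoechst 33342; ArrayScan 20x imaging, bidirectional fit vs DMSO.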

A short description of assay [7]: APR_HepG2_MitoMass_1hr: Apredica 1-hour HepG2 Assay for Mitochondrial Mass (AID 2282674). To be noted: high-content imaging, actives raise or lower the signal. A digest of the protocol:
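HepG2 cells dosed 1 hr with 0.39-200 uM compound (0.5% DMSO), duplicate wells. Mitochondria stained with 250 nM MitoTracker Red CMXRos for 30 min before formaldehyde fixation, imaged at 20x by ArrayScan; bidirectional fit versus DMSO.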

The nature of assay [8]: APR_HepG2_MitoMembPot_1hr: Apredica 1-hour HepG2 Assay for Mitochondrial Membrane Potential (AID 2282675). To be noted: imaging, actives raise or lower the signal. A digest of the protocol: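 HepG2 cells dosed 1 hour with 0.39–200 uM compound in duplicate, 0.5% DMSO final. MitoTracker Red CMXRos (250 nM, 30 min) loaded before formaldehyde fixation; fluorescence quantified by high-content imaging, bidirectional fitting versus DMSO.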

Assay [9] can be described thus: APR_HepG2_CellLoss_1hr: Apredica 1-hour HepG2 Assay for Cell Loss (AID 2282668).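 Also: curves fitted both ways against DMSO so gain or loss of cells counts.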 To be noted: high-content imaging. A digest of the protocol:
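HepG2 cells were treated for 1 h with compound at 0.39–200 uM, in duplicate, in 0.5% DMSO. After formaldehyde fixation, Hoechst 33342-stained nuclei were imaged on an ArrayScan to count cells. Data were fitted bidirectionally versus DMSO.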

Assay [10] can be described thus: APR_HepG2_NuclearSize_1hr: Apredica 1-hour HepG2 Assay for Nuclear Size (AID 2282670). To be noted: high-content imaging, actives raise or lower the signal. A digest of the protocol:
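HepG2 cells dosed 1 hr with 0.39–200 uM compound (0.5% DMSO), formaldehyde-fixed, Hoechst 33342-stained and imaged at 20x; nuclear diameter from nuclear stain, fitted bidirectionally against DMSO.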

Results filed as inconclusive are left out. Some structures have more than one record in an assay (separate samples or runs), and their calls can disagree. Calls of active or inactive are those of the source. The calls were made as follows, unless noted: active = hit-call score of the fitted dose curve at least 0.9, where 1 is the maximum; inactive = score below 0.9.

Take `O=C(O)COc1nc(Cl)c(Cl)cc1Cl`: the molecule was called inactive in assay [1], in assay [2], in assay [3], in [4], in assay [5] and in [6]. For the same molecule, the result in assay [7] and in assay [8] was inactive.

As to `CC(Oc1ccc(Cl)cc1Cl)C(=O)O` (centres undefined), the molecule was called inactive in assay [1], in assay [2], in assay [9], in [3], in assay [4] and in assay [5]. The result in [7] and in assay [8] was inactive.

Consider `CCON=C(CC)C1=C(O)CC(c2c(C)cc(C)cc2C)CC1=O` (centres undefined), for which the result in assay [1], in assay [2], in [3], in [10], in assay [4] and in assay [5] was inactive. In addition, the call in [7] and in assay [8] was inactive.

Turning to `CS/C(C)=N/OC(=O)N(C)SN(C)C(=O)O/N=C(\C)SC`, the result in assay [1], in [3], in [10], in [4], in [6] and in assay [7] was inactive. Also, in [8], the call was inactive. Moreover, the half-maximal activity concentration (AC50) in assay [2] was 164 nM (active); in [9], 45.7 µM (active); in [5], 29.7 µM (active).

`CC(C)C1(C)N=C(c2nc3ccccc3cc2C(=O)O)NC1=O` (centres undefined): the molecule was called inactive in assay [1], in [2], in [3], in [10], in [4] and in assay [5]. Moreover, the result in assay [7] and in assay [8] was inactive.

Take `N#Cc1cc(Br)c(O)c(Br)c1`: the outcome in assay [1], in assay [2], in assay [9], in assay [3], in assay [10] and in [4] was inactive. The molecule was classed as inactive in [5], in assay [6], in assay [7] and in assay [8].

For the molecule `CCc1nn(C)c(C(=O)NCc2ccc(C(C)(C)C)cc2)c1Cl`, the molecule was classed as inactive in assay [1], in assay [3], in [4], in assay [5], in [6] and in assay [7]. Besides, the molecule was called inactive in assay [8]. Further, in [2], the half-maximal activity concentration (AC50) is 18.3 nM (active).

Regarding `C=CCC1=C(C)[C@@H](OC(=O)[C@@H]2[C@@H](C=C(C)C)C2(C)C)CC1=O`, the call in [1], in [2], in assay [3], in assay [4], in assay [5] and in assay [6] was inactive. In addition, the call in assay [7] was inactive. Also, the concentration at half-maximal activity (AC50) in assay [8] is 109 µM (active).

Turning to `CCCCC(CC)COC(=O)c1ccccc1C(=O)OCC(CC)CCCC` (centres undefined), the call in assay [1], in [2], in [9], in assay [3], in assay [4] and in [5] was inactive. The outcome in [7] and in assay [8] was inactive.

Take `CCOC(=O)CC(SP(=S)(OC)OC)C(=O)OCC` (centres undefined): the result in assay [1], in [2], in assay [9], in assay [3], in assay [4] and in [5] was inactive. Also, the molecule was classed as inactive in [6], in assay [7] and in assay [8].

On to `CC(C)Oc1cc(-n2nc(C(C)(C)C)oc2=O)c(Cl)cc1Cl`, for which the result in [1], in [2], in assay [3], in assay [10], in assay [4] and in assay [5] was inactive. Moreover, the molecule was called inactive in assay [7] and in assay [8].

As for `Fc1ccc(Oc2ccnc3cc(Cl)cc(Cl)c23)cc1`, the outcome in [1], in assay [2], in assay [3], in assay [4], in assay [5] and in [6] was inactive. In addition, the call in assay [7] and in [8] was inactive.

As to `CNC(=O)ON=CC(C)(C)SC`, the molecule was classed as inactive in [1], in assay [2], in assay [9], in assay [3], in assay [4] and in assay [5]. In addition, the molecule was classed as inactive in assay [7] and in assay [8].

In the case of `Cc1cc(Cl)ccc1OCC(=O)O`, the outcome in [1], in assay [2], in assay [9], in assay [3], in [4] and in assay [5] was inactive. Besides, the molecule was called inactive in assay [6], in assay [7] and in assay [8].

For the molecule `Cc1c(F)c(F)c(COC(=O)C2C(/C=C(\Cl)C(F)(F)F)C2(C)C)c(F)c1F` (centres undefined), the result in [1], in assay [2], in assay [9], in assay [3], in [10] and in assay [4] was inactive. Moreover, the molecule was called inactive in assay [5], in assay [6], in [7] and in assay [8].

On to `C=CCC1=C(C)C(OC(=O)C2C(C=C(C)C)C2(C)C)CC1=O` (centres undefined), for which the molecule was classed as inactive in [1], in assay [2], in assay [9], in [3], in assay [10] and in assay [4]. The call in assay [5] and in [7] was inactive. The AC50 in assay [8] was 100 µM (active).

For `CCNc1nc(Cl)nc(NCC)n1`, the molecule was classed as inactive in assay [1], in assay [2], in assay [9], in [3], in [4] and in [5]. Also, the molecule was called inactive in assay [7] and in assay [8].

Regarding `COc1nc(NC(C)C)nc(NC(C)C)n1`, the result in assay [1], in assay [2], in assay [3], in assay [4], in assay [5] and in assay [6] was inactive. Further, the molecule was classed as inactive in assay [7] and in [8].

With `CNC(=S)S`, the molecule was called inactive in assay [1], in assay [2], in assay [3], in assay [10], in [4] and in assay [5]. Moreover, the outcome in assay [7] and in assay [8] was inactive.

For `CO/C=C(/C(=O)OC)c1ccccc1Oc1cc(Oc2ccccc2C#N)ncn1`, the result in assay [1], in assay [2], in assay [3], in assay [4], in assay [5] and in assay [6] was inactive. Further, the outcome in assay [7] and in assay [8] was inactive. For the same molecule, the AC50 in assay [2] was 11.1 µM (active) [middle of 5 runs].

With `CCCC1COC(Cn2cncn2)(c2ccc(Cl)cc2Cl)O1` (centres undefined), the outcome in assay [1], in assay [2], in [9], in [3], in assay [4] and in assay [5] was inactive. For the same molecule, the molecule was called inactive in [7] and in [8].

With `CCCN(CCC)c1c([N+](=O)[O-])cc(S(N)(=O)=O)cc1[N+](=O)[O-]`, the AC50 in assay [1] is 108 µM (active); in assay [9], 66.6 µM (active); in assay [10], 61.6 µM (active). Also, the call in assay [2], in assay [3], in [5], in [7] and in [8] was inactive.

Turning to `C#CCOS(=O)OC1CCCCC1Oc1ccc(C(C)(C)C)cc1` (centres undefined), the molecule was classed as inactive in assay [1], in assay [9], in assay [3], in assay [4], in assay [5] and in [7]. The AC50 was 355 nM (active) in assay [2] and 82.3 µM (active) in assay [8].

The AC50 is the concentration giving half of the maximal activity seen.
